# miR-21 reporter: qHTS Assay for Modulators of miRNAs and/orActivators of miR-21 | HeLa miR-21 FLuc reporter, luciferase, 48 h | Potency, µM (series often up to 38.3 µM), without a hit: at the top dose activity change, positive = activation, most hits filed as activators | 340,000 tested, under 10 active;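 also: % of control where 0% means no effect; miR-21 action dims this reporter so a rising signal means less miR-21 action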
#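 Luminescence from a firefly luciferase reporter carrying a miR-21 binding site downstream, stably expressed under a CMV promoter in HeLa cells that make miR-21 endogenously, reports miRNA modulation after 48 h compound exposure up to approximately 40uM final.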
# A549 tox: Nrf2 qHTS screen for inhibitors: counterscreen for cytotoxicity; A549 ARE-Fluc cells, CellTiter-Fluor viability, 18-24 h; Potency, µM (series often up to 46 µM), for the others: at the top dose activity change, negative = cytotoxicity, most hits filed as inhibitors; actives 0.16% (n = 390,000); AID 504648, 2011; also: potency is read from the fitted curve at half-maximal effect; % is scaled to controls: 0 for no effect and ±100 for the full control effect
#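 A549 ARE_Fluc cells in 5% FBS OPTI-MEM were exposed to compounds in concentration-response for 18-24 h at 37 deg C. Viability was read by CellTiter-Fluor fluorescence (Ex 405/Em 525) after 30 min, before the luciferase read.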
# Nrf2 ARE act: qHTS of Nrf2 Activators. Potency, µM (titrated, usually from 46.1 µM), without a hit: top-dose activation, usual class: activators. actives 0.31% (n = 410,000). AREc32 ARE-luciferase reporter (MCF7-derived line), luminescence, 24 h; also: potency is read from the fitted curve at half-maximal effect; % of control where 0% means no effect; nearly all actives have a fitted effect of over 65% in size
#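 ARE activation measured as luciferase luminescence (Steady-Glo, 30 min RT) in AREc32_Fluc cells after 24 hr compound exposure at 37 deg C, 5% CO2; cells seeded overnight at 1000/well in OPTI-MEM, 5% FBS.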
# GRP78 ERSR act: qHTS for Inducers of the Endoplasmic Reticulum Stress Response (ERSR) in Human Glioma: qHTS. Potency, µM, for inactives: at the top dose activation, usual class: activators. U87-MG GRP78 promoter luciferase reporter, 16 h. AID 602332, 2012. actives 0.02% (n = 420,000); also: potency is read from the fitted curve at half-maximal effect; series mostly up to about 76 µM; % of control where 0% means no effect; nearly all actives have a fitted effect of over 35% in size
#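 Stably transfected U87-MG glioma cells carrying a GRP78-based luciferase sensor; 16 h compound incubation. Luminescence end-point read 10 min after Bright-Glo addition at room temperature.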
# Nrf2 block: Nrf2 qHTS screen for inhibitors; Potency, µM (doses to about 46 µM), inactives show at the highest dose activity change, negative = inhibition, usual class: inhibitors; actives 2.1% (n = 360,000); A549 ARE-Fluc reporter, luciferase luminescence, 18-24 h; also: potency is read from the fitted curve at half-maximal effect; % is scaled to controls: 0 for no effect and ±100 for the full control effect; nearly all actives have a fitted effect of over 60% in size
#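 Nrf2 function is reported as luminescence of an ARE-controlled luciferase in A549 cells. Compounds were tested at several concentrations, and a CellTiter-Fluor read on the same wells flagged cytotoxicity.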
# PTAP TSG101 blk: qHTS Assay for Iinhibitors of HIV-1 Budding by Blocking the Interaction of PTAP/TSG101. Tumor susceptibility gene 101 protein (Homo sapiens), Q99816. Fluorescence polarization, FITC-PTAP peptide / Tsg101 binding. Potency, µM (doses to about 115 µM), without a hit: at the highest dose activity change, negative = inhibition, most hits filed as inhibitors. 340,000 tested, under 10 active; active = well fitted inhibition curve with a large enough effect in the main read-out, with a control signal flat, not every such curve was filed as active; inconclusive = small, poorly fitted or top-dose-only effect, or effect the other way, or a change in a side signal; inactive = no such curve, though single readings can be large or run the other way; also: potency is read from the fitted curve at half-maximal effect; % of control where 0% means no effect
# Target sequence (Q99816 whole entry, looked up): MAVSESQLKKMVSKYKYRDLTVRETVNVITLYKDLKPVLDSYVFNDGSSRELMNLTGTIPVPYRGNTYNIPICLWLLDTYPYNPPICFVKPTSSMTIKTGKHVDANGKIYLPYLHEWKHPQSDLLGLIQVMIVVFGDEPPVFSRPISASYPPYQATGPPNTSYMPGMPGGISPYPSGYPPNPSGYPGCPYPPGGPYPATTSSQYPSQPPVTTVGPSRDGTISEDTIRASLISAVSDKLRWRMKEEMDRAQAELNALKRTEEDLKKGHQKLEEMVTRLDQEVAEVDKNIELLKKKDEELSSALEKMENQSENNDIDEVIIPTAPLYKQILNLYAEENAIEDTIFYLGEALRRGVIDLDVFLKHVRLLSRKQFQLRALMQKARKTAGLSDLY
#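 Steps: Tsg101 binding domain dispensed (10 uM final), compounds pinned in DMSO, FITC-labeled PTAP-motif peptide added (50 nM final); after 20 min binding at room temperature, polarization measured.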
# An asterisk follows results filed as active; u = inconclusive; x = not tested or not shown; ! = a repeat was not active; [ ] = dose if it differs, or a comment. A selection: hits, their analogues and other compounds. The true share with any hit is near 2.1%. Unless noted, calls follow the shape of the dose curve; as a rule, active = well fitted curve in the direction sought with a large enough effect; inconclusive = small, poorly fitted or top-dose-only effect, or another doubt; inactive = no such curve, though single readings can be large; an effect the other way counts as inactive or inconclusive.
SMILES,miR-21 reporter,A549 tox,Nrf2 ARE act,GRP78 ERSR act,Nrf2 block,PTAP TSG101 blk
COc1ccc(-c2cccc3c2OC(CNC(=O)c2ccc4c(c2)OCO4)C3)nn1 (configuration not stated),x,x,x,2%,x,x
O=S(=O)(c1cccc(O)c1)N1CCN(S(=O)(=O)c2c(F)cccc2F)CC1,x,-1%,x,x,3%,x
CCN1CCN(c2cc(C)c3cc(NC(=O)c4ccc(OC)c(OC)c4)ccc3n2)CC1,10%,16µM*!,6%,1%,16µM*!,-4%
COCc1nnc(NC(=O)c2ccc(S(=O)(=O)N(C)Cc3ccccc3)cc2)o1,19%,u,-1%,0%,u,-4%
COc1ccc(-c2c([C@H]3[C@@H]4C=CCC[C@@]4(C)C(=O)N3Cc3ccccc3)ccc3ccccc23)cc1OC,15%,u,4%,-6%,u,-1%
N[C@@H](C(=O)N[C@H]1C(=O)N2C(C(=O)O)=C(Cl)CC[C@H]12)c1ccccc1,x,x,x,0%,x,x
COc1ccc2c(c1)-c1nc(-n3ncc(C(=O)N(C)C(C)c4ccon4)c3C3CC3)ncc1CC2 (configuration not stated),x,x,x,-3%,x,x
COc1ccccc1CNS(=O)(=O)c1ccc2c(c1)CC(C)N2C(=O)C1CC1 (configuration not stated),13%,1%,4%,5%,16%,-4%
Cc1c(Cl)cccc1NC(=O)N1CCCN(c2nc(-c3ccccc3)ns2)CC1,19%,-2%,2%,-2%,21µM*,0%
Cc1cc(N2CCN(C)CC2)nc2ccc(NC(=O)c3ccc(C(C)(C)C)cc3)cc12,6.6µM*,-11%,-4%,-9%,-7%[9.27 µM],x
Cc1ccc(CNc2cc(-c3nn4c(C)nnc4s3)ccc2C)s1,-18%,-13%,7%,0%,16µM*,-4%
Cc1cc(C)c2sc(NC(=O)c3ccc([N+](=O)[O-])o3)nc2c1,3%,-10%,7.9µM*,-1%,11%,-3%
CCC1CCC2(C1)N=C(Nc1nc3ccccc3o1)NC1=C2C(=O)CCC1 (configuration not stated),x,-6%,x,x,u,x
Cc1cccc(N2CCN(C(=O)CNC(=O)Cc3ccccc3)CC2)c1C,x,-18%,4%,4%,u,-4%
COc1ccccc1NC(=O)C(=O)N1N=C(C(C)C)CC1(O)C(F)(F)F (configuration not stated),7%,-21%,-1%,-2%,23µM*,0%
CC1(C(=O)O)CCC2(C)CCC3(C)C(=CC(=O)[C@@H]4C5(C)CC[C@H](O[C@H]6O[C@H](C(=O)O)C(O)C(O)[C@H]6O[C@@H]6O[C@H](C(=O)O)C(O)C(O)C6O)C(C)(C)[C@@H]5CCC43C)[C@@H]2C1 (some centres not stated),x,x,x,0%,x,x
c1ccc2c(c1)nnn2-c1ncnc2sccc12,-27%,1%,4µM*,2%,u,-1%
c1ccc(-c2cnc(-c3ccccc3)nn2)cc1,x,9%,2.8µM*,-5%,3%,-4%
COC(=O)[C@@H]1C[C@@H](NC(=O)c2cnsn2)CN1Cc1ccc(Cl)cc1,x,x,x,1%,x,x
CCOC(=O)c1sc(NC(=O)c2ccc(S(=O)(=O)N3CCCCCC3)cc2)nc1-c1ccccc1,-2%,-7%,0%,-5%,u,-4%
[2H]C(CCOS(N)(=O)=O)c1ccc(C(C)(C)C)cc1 (configuration not stated),12%,-3%,-1%,-7%,5.2µM*,x
Cc1cnc(-n2ncc(C(=O)NCc3ccncc3)c2C(C)C)nc1-c1ccc(F)cc1,x,x,x,-4%,x,x
CCCOC(=O)N1CCN(/[N+]([O-])=N/Oc2ccc([N+](=O)[O-])cc2[N+](=O)[O-])CC1,x,u,x,u,-1%,x
Cc1nc2cc(-c3cccc(F)c3)nn2c(C)c1CCC(=O)NCCc1ccccc1,16%,2%,1%,-8%,u,x
COc1ccc(CNC(=O)c2cc(COc3c(F)cccc3F)on2)cc1OC,2%,-15%,0%,1%,26µM*,-2%
SMILES,miR-21 reporter,A549 tox,Nrf2 ARE act,GRP78 ERSR act,Nrf2 block,PTAP TSG101 blk
O=[N+]([O-])c1cccc(S(=O)(=O)NCCc2cccs2)c1,0%,-2%,0%,-5%,-10%,0%
CCOC(=O)c1c(C)nc2sc3c(=O)n(-c4ccc(C(C)=O)cc4)nnc3c2c1-c1ccc(Cl)cc1,0%,u,0%,-1%,18µM*,-3%
O=C1CSC(=S)N1c1cccnc1,1%,2%,-1%,-5%,15%,2%
O=S(=O)(NCC1CN(S(=O)(=O)c2c(F)cccc2F)C1)c1ccc2c(c1)OCCO2,x,-12%,2%,-6%,12µM*,0%
CC(c1ccccc1)n1c(SCC(=O)N2CC(=O)Nc3ccccc32)nc2ccccc2c1=O (configuration not stated),27%,-17%,0%[9.22 µM],-5%,16µM*,-1%
COc1ccc(-c2noc(-c3ccc(N4CCC(C)CC4)c([N+](=O)[O-])c3)n2)cc1OC,28%,-17%,0%,1%,21µM*,x
CC(OC(=O)c1cccc(NS(C)(=O)=O)c1)C(=O)Nc1ccc2c(c1)OCO2 (configuration not stated),x,-6%,0%,-3%,23µM*,0%
C=CCn1c(SCC(=O)N2CCN(c3ccc(F)cc3)CC2)nnc1-c1ccco1,11%,-14%,0%,0%,18µM*,0%
CCc1ccc2oc(-c3ccc(NC(=O)c4cccc(Cl)c4Cl)cc3)nc2c1,13%,-1%,0%,13%,8.2µM*,x
O=S(=O)(c1ccc2c(c1)OCCO2)N1CCN(S(=O)(=O)c2c(F)cccc2F)CC1,x,u,x,x,0%,x
C/C=C(\C)NNC(=O)Cc1ccc(OC)cc1,x,x,x,-4%,x,x
Cc1ccc(C(=O)N2CCN(c3ncnc4c(C)csc34)CC2)cc1,-2%,-5%,0%,-4%,u,-2%
CCC(C)NC(=O)c1ccc(CNS(=O)(=O)c2ccc3c(c2)C(C)(C)C(=O)N3C)cc1 (configuration not stated),3%,1%,-1%,-5%,-11%,-2%
CC(=O)c1c(C)[nH]c(C(=O)CSc2ncnc3sc(-c4ccccc4)cc23)c1C,-10%,-7%,0%[9.22 µM],-2%,5.2µM*,-3%
CCn1c(N2CCN(C(=S)Nc3ccc(OC)cc3)CC2)nc2ccccc21,0%,-9%,3%,1%,16µM*,-3%

# Source: PubChem BioAssay
